# The list is not random: actives were taken first. Their share in the collection is about 6.1%.
# D1 PAM: Potentiators of Human D1 Dopamine Receptor: qHTS | D(1A) dopamine receptor (Homo sapiens), P21728 | HEK293 TREx D1 cells, calcium flux, dopamine EC20 potentiation | potentiation, % at 10 µM | 360,000 compounds, 0.036% hits | AID 504651, 2011; in the data active = potentiation above about 30%; also: 0% is about no effect
# D3 antag: qHTS of D3 Dopamine Receptor Antagonist: qHTS. D(3) dopamine receptor (Homo sapiens), P35462. 360,000 compounds, 2.5% hits. max response, negative = inhibition, %. D3R cells, DiscoveRx beta-arrestin luminescence, antagonist mode; active compounds read low; in the data active = max response below about -50%; also: % is scaled to controls: 0 for no effect and ±100 for the full control effect
# Target sequence (P35462 whole entry, looked up): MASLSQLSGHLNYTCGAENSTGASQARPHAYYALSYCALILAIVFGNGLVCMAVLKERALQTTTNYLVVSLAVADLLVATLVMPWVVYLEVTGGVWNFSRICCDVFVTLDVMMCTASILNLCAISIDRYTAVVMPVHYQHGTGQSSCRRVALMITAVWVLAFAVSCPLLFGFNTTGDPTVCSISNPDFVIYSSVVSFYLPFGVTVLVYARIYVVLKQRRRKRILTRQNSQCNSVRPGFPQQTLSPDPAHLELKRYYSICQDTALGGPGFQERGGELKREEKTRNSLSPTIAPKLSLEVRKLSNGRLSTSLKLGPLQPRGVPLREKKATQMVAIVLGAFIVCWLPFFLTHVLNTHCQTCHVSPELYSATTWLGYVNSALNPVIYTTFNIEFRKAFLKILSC
#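 Cells plated overnight at 1500 cells/well, then exposed to library compounds with dopamine controls for 90 minutes at 37 degrees C. DiscoveRx reagent added for 30–60 minutes at room temperature; luminescence read, quantitative HTS format.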
# D1 antagonist: Antagonist of Human D 1 Dopamine Receptor: qHTS; D(1A) dopamine receptor (Homo sapiens), P21728; HEK293 TREx D1 cells, calcium flux, dopamine EC80; active compounds read low; activity change, negative = inhibition, % at 10 µM; 360,000 compounds, 3.2% hits; AID 504652, 2011; in the data active = activity change below about -30%; also: % is scaled to controls: 0 for no effect and ±100 for the full control effect
#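 Tetracycline-induced HEK293 T-REx cells with force-coupled D1 receptor were loaded with a no-wash calcium dye. Compound was added after a 10 s baseline and read kinetically for 180 s; EC80 dopamine was then added and calcium flux followed another 180 s.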
# DRD3 agonist: qHTS of D3 Dopamine Receptor Agonist: qHTS; D3R DiscoveRx beta-arrestin cells, luminescence, 90 min; max activation, %; 410,000 compounds, 0.58% hits; AID 652048, 2013; in the data active = max activation above about 30%; also: 0% is about no effect
#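 Cells at 1500/well, incubated overnight, then treated with pinned compounds (dopamine as control) for 90 min at 37 degrees C. DiscoveRx reagent added for 30 - 60 minutes at room temperature; luminescence read.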
# D1 ag: Allosteric Agonists of the Human D1 Dopamine Receptor: qHTS; D(1A) dopamine receptor (Homo sapiens), P21728; HEK293 T-REx D1 cells, calcium flux, agonist mode; activation, % at 2 µM; 360,000 compounds, 1% hits; AID 504660, 2011; in the data active = activation above about 30%; also: 0% is about no effect
#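 Tetracycline-induced HEK293 TREx D1 cells, force-coupled to calcium signalling, were dye-loaded with a no-wash calcium kit. Compound was pin-added after a 10 s baseline. Fluorescence was read kinetically at 1 cycle/s for 180 s, with calcium rises flagged as agonism.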
# Active calls of the source: *; ? = inconclusive; nt = not tested or not shown; ! = not active in a repeat.
SMILES,D1 PAM,D3 antag,D1 antagonist,DRD3 agonist,D1 ag
Nc1nonc1C(=O)NCCNCc1cc(Br)ccc1OCc1ccccc1F,-7.5,0.0,-10.1,-6.3,31.1*
O=C(NN=Cc1ccc2c(c1)OCO2)C1CC1,nt,1.5,nt,-9.1,nt
CCCN(C(=O)CSc1nc2ccccc2n1CC)C1CCS(=O)(=O)C1 (stereo unspecified),-4.2,0.7,-30.4*,-8.0,8.2
CCCCN(CCCC)S(=O)(=O)c1ccc(C(=O)Nc2sc3c(c2C(N)=O)CCN(CC)C3)cc1,1.6,nt,6.1,1.9,78.5*
CCn1c(=O)c2cc(C(=O)NCCCN3CCN(C)CC3)sc2c2ccccc21,-1.3,nt,-1.7,-9.3,2.6
COc1cc(-c2nn3c(COc4ccccc4)nnc3s2)cc(OC)c1OC,-3.0,-17.7,3.0,-2.0,0.9
Cc1ccc(S(=O)(=O)Nc2cccc3cccnc23)c([N+](=O)[O-])c1,-2.7,-56.3*,18.9,-11.1,2.1
CCCn1nc2cc(C(=O)NCC34CC5CC(CC(C5)C3)C4)ccc2c1OCC,0.1,-19.6,2.7,-6.1,5.9
CC(C)(C)C(=O)OCc1cc(=O)n2nc(C3CC3)sc2n1,1.8,nt,9.8,-5.0,0.4
CC(NCC(O)COCCC12CC3CC(CC(C3)C1)C2)c1ccccc1 (stereo unspecified),12.4,3.6,56.4,-0.3,169.5*
Cc1ccc(OCCOCCn2ccnc2)c(Br)c1,-7.6,0.0,-54.5*,-10.4,31.2*
CCc1ccc(S(=O)(=O)c2nnn3c2nc(NCc2cccs2)c2sccc23)cc1,-5.2,nt,-10.6,4.8,4.6
CCOC(=O)N1CCC(NC(=O)c2cc(COc3ccc(F)cc3Cl)on2)CC1,-2.6,25.5,-11.8,0.9,11.3
CCOc1ccc(-n2c(=O)c3c4c(sc3n(Cc3cccc(Cl)c3)c2=O)CCCC4)cc1,-0.1,nt,-20.3,1.8,1.6
CCOC(=O)c1[nH]c2ccc(C)cc2c1NC(=O)CN1CCCCC1,0.4,-10.4,-10.2,-24.4,-0.6
O=C(Cc1cccs1)N1CCN=C1SCc1ccccc1F,-5.2,15.2,-36.3*,4.2,0.3
CCS(=O)(=O)N1CCN(C(C)CCc2ccccc2)CC1 (stereo unspecified),-0.3,-51.4*,-0.2,13.8,-0.2
COc1ccc(C(=O)C2CCCN(Cc3ccc4c(c3)OCCO4)C2)cc1F (stereo unspecified),-0.1,-25.5,-16.4,-29.3,29.0
COc1cc(CN2CCN(C(O)(c3ccccc3)c3ccccc3)CC2)cc(OC)c1OC,-12.8,-71.6*,-66.7*,-23.3,9.2
O=C1C(Cc2ccccc2)Nc2ncnc(N3CCCCC3)c2N1Cc1ccc(Cl)cc1 (stereo unspecified),6.3,-64.6*,12.9,-44.5,0.3
O=C(/C(=C\c1ccccc1)c1nc2ccccc2[nH]1)c1ccc(Cl)cc1,-8.3,-71.5*,3.6,-2.7,2.8
CN1C(=O)/C(=C/c2cc(C(C)(C)C)c(O)c(C(C)(C)C)c2)NC1=S,14.2,-58.3*,-1.9,3.6,-2.6
Cc1cccc(NC(=O)c2sc3nc4c(cc3c2N)CN(C(C)C)CC4)c1,-0.2,nt,3.9,3.0,7.2
COc1ccc(C)cc1NC(=O)COCc1cc(-c2ccc(F)cc2)on1,-1.6,nt,-15.9,7.3,-0.1
COc1ccc(-c2cc(-c3ccccc3)nc3c2COc2ccc(F)cc2-3)cc1,-0.2,nt,21.9,-11.3,0.1
SMILES,D1 PAM,D3 antag,D1 antagonist,DRD3 agonist,D1 ag
CCOC(=O)c1ccc(CN(Cc2ccc(Cl)cc2Cl)S(=O)(=O)c2ccc(F)c(C)c2)cc1,0.3,nt,-31.7*,-9.6,44.5*
CC(C)CCN(Cc1ccco1)S(=O)(=O)c1csc(C(N)=O)c1,-2.5,-8.5,1.6,-4.8,3.2
Cc1ccc(N(C)S(=O)(=O)c2nnc(NC(=O)c3ccco3)s2)cc1,-2.1,?,-3.2,-15.8,1.5
Cc1nn(-c2cccc(Cl)c2)c2nc(-c3cccnc3)cc(C(F)(F)F)c12,1.4,nt,-11.5,6.6,1.1
C(=C\c1ccccc1)/CN1CCN(C(c2cc3ccccc3o2)c2nnnn2-c2ccc3c(c2)OCCO3)CC1 (stereo unspecified),nt,-89.0*,nt,-20.6,nt
O=C(CCn1c(=O)oc2ccccc21)Nc1ccc2c(c1)OCCO2,-6.3,-1.2,-38.2*,5.0,2.7
S=C(Nc1ccc(Nc2ccccc2)cc1)Nc1ccccn1,-13.4,-67.0*,-15.8,-16.0,3.4
CN(Cc1ccco1)c1ncnc2ccc(-c3ccccc3Cl)cc12,-9.8,nt,-39.5*!,nt,18.2
CCn1ccc2cc(S(=O)(=O)N3CCCN(C(=O)NCCOC)CC3)ccc21,-2.2,nt,24.1,1.6,4.5
S=c1[nH]nc(-c2ccccc2)n1C1C=CCCC1 (stereo unspecified),-2.8,-54.9*,0.1,-3.1,1.7
S=C(NCc1ccc2c(c1)OCO2)Nc1ccc2nsnc2c1,-6.9,-10.7,-33.1*,0.7,34.1*
CCOC(=O)C1=C(C)NC(SCC(=O)Nc2cc(C)on2)=C(C#N)C1c1cccs1 (stereo unspecified),-6.2,4.8,-48.2*,6.7,3.3
O=C(CN1CCOCC1)Nc1ccc(S(=O)(=O)N2CCCCCC2)cc1,-3.8,4.1,-3.1,30.6*,2.7
O=C(NNC(=S)NC(=O)c1cccc([N+](=O)[O-])c1)c1ccc(Br)cc1,-3.4,-4.1,3.8,17.4,32.3*
COc1ccccc1-n1c(=S)[nH]c2c(sc(=S)n2-c2ccccc2C)c1=O,-0.8,-77.7*,0.1,56.3*,1.1
CC(C)N(C(=O)Cn1cc(SCC(=O)Nc2ccccc2F)c2ccccc21)C(C)C,-6.3,nt,-27.7,-6.3,4.8
NS(=O)(=O)c1ccc(CCNCc2cc(Cl)ccc2OCc2ccccc2)cc1,-6.1,-9.9,-5.7,-15.1,56.5*
COC1=C(C(=O)O)N2C(=O)[C@@H](NC(=O)[C@H](N)C3=CCC=CC3)[C@H]2SC1,nt,nt,nt,-22.1,nt
C/C(=N\NC(N)=O)c1ccc(-n2ccnc2)cc1,-1.1,-5.6,-43.8*,-2.8,3.2
COc1ccc(-c2cc(C(=O)Nc3ccc(OC)c(OC)c3)[nH]n2)c(C)c1,nt,-59.7*,nt,-14.7,nt
CC[C@H](C)[C@@H](CO)NC(=O)[C@H]1O[C@@H](n2ccc(=O)[nH]c2=O)[C@H](O)[C@@H]1O,nt,-105.2*,nt,-14.5,nt
Cc1ccc(S(=O)(=O)N(CC(=O)Nc2cccnc2)c2cc(Cl)ccc2C)cc1,0.8,nt,11.3,-27.8,0.1
COc1ccc(CNC(=O)c2ccc(CNS(=O)(=O)c3ccc(F)cc3)cc2)cc1,5.8,nt,5.6,-24.6,5.8
O=C(NC1CCCCC1)N1CCCCCC1,-3.7,-4.1,-3.4,-2.2,-0.1
O=S(=O)(c1ccc(F)cc1)N1CCN(c2nc(-c3ccccc3)nc3cc(Cl)ccc23)CC1,5.6,nt,-5.7,nt,6.2
CC1CCc2nc3ncn(Cc4ccc(Cl)cc4)c(=O)c3cc2C1 (stereo unspecified),0.2,nt,-2.9,2.9,4.0
